Inconclusive results are not listed. Some structures have more than one record in an assay (separate samples or runs), and their calls can disagree. Active and inactive are the calls of the source. Unless noted, calls come from the whole dose curve; as a rule, active = well fitted curve in the direction sought with a large enough effect in the repeat runs; inconclusive = weak or mixed curves; inactive = no such curve, though single readings can be large; an effect the other way counts as inactive or inconclusive.

Assay [1] can be described thus: qHTS assay to identify small molecule antagonists of the androgen receptor (AR) signaling pathway using the MDA cell line in the presence of 0.5 nM R1881 - cell viability counter screen (AID 1259242). Note: nearly all actives have a fitted effect of over 45% in size. Note: potency is the fitted concentration of half-maximal effect. An outline of the steps:
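Cells seeded at 3,000/well and allowed 5 hr at 37C, 0% CO2 before compound transfer and R1881 (0.5 nM final) addition; 16 hr later, live-cell protease fluorescence indicated cytotoxicity.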
In general terms: qHTS replaces the single test concentration by a dilution series.

Assay [2] addresses Androgen receptor (Homo sapiens) (UniProt P10275). Nature of the assay: qHTS assay to identify small molecule antagonists of the androgen receptor (AR) signaling pathway using the MDA cell line in the presence of 0.5 nM R1881 (AID 1259243). Note: nearly all actives have a fitted effect of over 50% in size. Note: potency is the fitted concentration of half-maximal effect. In short, it runs like this: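 Luminescence from an AR/GR-responsive MMTV-luciferase construct in MDA-kb2 breast carcinoma cells, read 30 min after ONE-Glo, following 16 hr co-treatment with compounds and 0.5 nM R1881.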

Assay [3] concerns the target Estrogen receptor (Homo sapiens) (UniProt P03372). The assay can be described thus: qHTS assay to identify small molecule antagonists of the estrogen receptor alpha (ER-alpha) signaling pathway using the BG1 cell line in the presence of 0.1 nM 17-beta-estradiol (AID 1259244). Note: nearly all actives have a fitted effect of over 50% in size. Note: potency is the fitted concentration of half-maximal effect. An outline of the steps: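 Luciferase signal from VM7Luc4E2 ERE-reporter cells, co-dosed with test compound and 0.1 nM final 17beta-estradiol for 22 h, read with ONE-Glo.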

Assay [4] in a line: qHTS assay to identify small molecule HDAC inhibitors (AID 1259364).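 Note: wild-type HCT-116 cells with endogenous class I/II HDAC activity; top concentration of the series differs between compounds; nearly all actives have a fitted effect of over 45% in size.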 In short, it runs like this: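 HCT-116 wt cells, 1,500/well, overnight attach. Compounds (DMSO) 2 h, 37 °C. HDAC-Glo I/II, 30 min RT. Luminescence.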
Assay [5] in a line: qHTS assay to identify small molecule agonists of the sonic hedgehog signaling (Shh) pathway - cell viability counter screen (AID 1259366). Note: nearly all actives have a fitted effect of over 50% in size. Note: potency is the fitted concentration of half-maximal effect. In short, it runs like this: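 After a 4hr attachment at 37C, NIH/3T3 cells bearing an integrated Gli1-driven luciferase reporter were dosed with compounds. Treatment lasted 24hr, with the final hour including CellTiter-Fluor for a fluorescence viability measurement.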

A short description of assay [6]: qHTS assay to identify small molecule antagonists of the sonic hedgehog signaling (Shh) pathway - cell viability counter screen (AID 1259367). Note: nearly all actives have a fitted effect of over 55% in size. Note: potency is the fitted concentration of half-maximal effect. In short, it runs like this:
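Fluorescence read-out (CellTiter-Fluor, 1 hr at 37C) taken after 23 hr compound treatment of 3T3 Gli1-Luc cells stimulated with conditioned medium. Cells were seeded at 2,000 per well and pre-incubated 4 hr.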

Assay [7] is described as follows: qHTS assay to identify small molecule antagonists of the sonic hedgehog signaling (Shh) pathway (AID 1259369; calls by dose curve; note: nearly all actives have a fitted effect of over 45% in size; note: potency is the fitted concentration of half-maximal effect). An outline of the steps: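 Read-out is luminescence from a firefly luciferase gene controlled by the Gli1 response element, in 3T3Gli1-Luc cells pre-incubated 4hr then exposed to compounds and conditioned medium for 24hr.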
The target in assay [8] is Estrogen receptor beta (Homo sapiens) (UniProt Q92731). The assay can be described thus: qHTS assay to identify small molecule antagonists of the estrogen receptor beta (ER-beta) signaling pathway (AID 1259378; active = well fitted inhibition curve with a large enough effect in the signal ratio in the repeat runs, not every such curve was filed as active; the % refers to the signal ratio; note: potency is the fitted concentration of half-maximal effect). In short, it runs like this: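 ER-beta-UAS-bla HEK293T cells in 2% charcoal-stripped FBS medium treated with compound plus 1nM final 17-beta-estradiol for 16 hr at 37C. Beta-lactamase reporter read by FRET substrate fluorescence after 2 hours at room temperature.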

Assay [9] in a line: qHTS assay to identify small molecule agonists of the androgen receptor (AR) signaling pathway in the presence of an antagonist - cell viability counter screen (AID 1259379). Note: nearly all actives have a fitted effect of over 25% in size. Note: potency is the fitted concentration of half-maximal effect. In short, it runs like this: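 Each compound was tested at 15 concentrations on MDA-kb2 cells in the presence of 3.0uM nilutamide. Viability was measured by CellTiter-Fluor fluorescence after a 16 hr incubation at 37C in a CO2-free atmosphere.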

Assay [10] can be described thus: qHTS assay to identify small molecule agonists of the estrogen receptor beta (ER-beta) signaling pathway - cell viability counter screen (AID 1259380). Note: potency is the fitted concentration of half-maximal effect; nearly all actives have a fitted effect of over 30% in size. An outline of the steps: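 Compounds dissolved in DMSO were pin-transferred onto ER-beta-UAS-bla HEK293T cells that had settled 6 hr, and exposure ran 16 hr at 37C. Following the reporter read, CellTiter-Glo luminescence after 30 min at room temperature indicated cytotoxicity.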

In assay [11] the target is Androgen receptor (Homo sapiens) (UniProt P10275). The assay can be described thus: qHTS assay to identify small molecule agonists of the androgen receptor (AR) signaling pathway in the presence of an antagonist (AID 1259381; calls by dose curve; note: nearly all actives have a fitted effect of over 15% in size). In short, it runs like this: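 Plated MDA-kb2 cells (3,000/well) were pre-incubated 5hr, given nilutamide (3.0uM final) or buffer, then dosed with compounds in DMSO at 15 concentrations. Luciferase activity was quantified by luminescence after 16hr at 37C.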

The nature of assay [12]: qHTS assay to identify small molecule antagonists of the estrogen receptor beta (ER-beta) signaling pathway - cell viability counter screen (AID 1259382). Note: nearly all actives have a fitted effect of over 55% in size. Note: potency is the fitted concentration of half-maximal effect. In short, it runs like this:
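CellTiter-Glo ATP luminescence measured after the LiveBLAzer read in the same wells; ER-beta-UAS-bla HEK293T cells, 16 hr compound treatment with 1nM 17-beta-estradiol agonist at 37C, 5% CO2.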

For assay [13], the target named is Estrogen receptor (Homo sapiens) (UniProt P03372). Nature of the assay: qHTS assay to identify small molecule agonists of the estrogen receptor alpha (ER-alpha) signaling pathway in the presence of an antagonist (AID 1259383; calls by dose curve; note: top concentration of the series differs between compounds; nearly all actives have a fitted effect of over 15% in size). An outline of the steps: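 Luminescent ERE-luciferase reporter, VM7Luc4E2 cells (endogenous ER-alpha); 10.0nM ICI-182,780 final; 15-point compound titration; 22hr at 37C; ONE-Glo, 30min RT.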

The nature of assay [14]: qHTS assay to identify small molecule agonists or antagonists of the thyroid stimulating hormone receptor (TSHR) signaling pathway - wild type cell line counter screen (AID 1259384; calls by dose curve). In short, it runs like this:
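Wild-type Hek293 cells, 800/well, 18 h at 37C, then compound with Ro20-1724 for 30 min RT. cAMP by HTRF (cAMP-d2/anti-cAMP cryptate), 1 h RT, fluorescence read. 15 concentrations, triplicates.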

The target of assay [15] is Thyrotropin receptor (Homo sapiens) (UniProt P16473). Nature of the assay: qHTS assay to identify small molecule antagonists of the thyroid stimulating hormone receptor (TSHR) signaling pathway (AID 1259385; calls by dose curve; note: nearly all actives have a fitted effect of over 20% in size). In short, it runs like this:
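TSHR-HEK293 cells (800/well) plated 18 h, then compounds with Ro20-1724 and TSH at 1.5 ng/mL final, 30 min at room temperature. cAMP quantified by HTRF (cAMP-d2/anti-cAMP-cryptate, 1 h); 15 concentrations in triplicate.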

Assay [16] in a line: qHTS assay to identify small molecule agonists of the estrogen receptor alpha (ER-alpha) signaling pathway in the presence of an antagonist - cell viability counter screen (AID 1259386).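 Note: cells exposed to compounds for 22 h at 37 °C before the viability read; nearly all actives have a fitted effect of over 30% in size.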 Note: potency is the fitted concentration of half-maximal effect. In short, it runs like this: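 Using estrogen-depleted VM7Luc4E2 cells, the 15-concentration compound series was applied together with 10.0nM ICI-182,780 and incubated 22hr at 37C/5% CO2. Cell viability was then scored by CellTiter-Fluor.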

Assay [17] can be described thus: qHTS assay to identify small molecule phospholipidosis (PLD) inducers (AID 1259344; active = well fitted curve in the direction sought with a large enough effect; an effect the other way counts as inactive or inconclusive). In short, it runs like this:
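Read-out is LipidTOX Red fluorescence (ex 595/em 615) imaged in HepG2 cells after 24 h compound exposure at 37 C, with Hoechst nuclear counterstain (ex 352/em 461) allowing per-cell normalisation.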

Assay [18] is described as follows: qHTS assay to identify small molecule HDAC inhibitors - cell viability counter screen (AID 1259365). Note: series mostly up to about 92 µM; nearly all actives have a fitted effect of over 50% in size. An outline of the steps:
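Following a 2hr exposure of overnight-plated wild-type HCT-116 cells to DMSO-delivered compounds, CellTiter-Glo was added and luminescence recorded after 30min at room temperature.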

The nature of assay [19]: qHTS assay to identify small molecule agonists of the sonic hedgehog signaling (Shh) pathway (AID 1259368; calls by dose curve;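 note: NIH/3T3-derived 3T3Gli1-Luc cells carrying a stable Gli1-driven firefly luciferase reporter; series mostly up to about 92 µM; nearly all actives have a fitted effect of over 15% in size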). In short, it runs like this: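 Following a 24 hr incubation with DMSO-dissolved compounds at 37 C, 5% CO2, Gli1-Luc NIH/3T3-derived cells received luciferase reagent for 30 min at room temperature prior to luminescence measurement.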
In assay [20] the target is Estrogen receptor beta (Homo sapiens) (UniProt Q92731). Nature of the assay: qHTS assay to identify small molecule agonists of the estrogen receptor beta (ER-beta) signaling pathway (AID 1259377; active = well fitted activation curve with a large enough effect in the signal ratio in the repeat runs, not every such curve was filed as active; the % refers to the signal ratio). An outline of the steps:
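In HEK293T cells bearing a UAS-beta-lactamase reporter under ER-beta control, DMSO-delivered compounds were incubated for 16 hr at 37C. Activity was detected as fluorescence 2 hours after LiveBLAzer B/G FRET substrate addition.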

Estrogen receptor (Homo sapiens), sequence (P03372 whole entry, looked up): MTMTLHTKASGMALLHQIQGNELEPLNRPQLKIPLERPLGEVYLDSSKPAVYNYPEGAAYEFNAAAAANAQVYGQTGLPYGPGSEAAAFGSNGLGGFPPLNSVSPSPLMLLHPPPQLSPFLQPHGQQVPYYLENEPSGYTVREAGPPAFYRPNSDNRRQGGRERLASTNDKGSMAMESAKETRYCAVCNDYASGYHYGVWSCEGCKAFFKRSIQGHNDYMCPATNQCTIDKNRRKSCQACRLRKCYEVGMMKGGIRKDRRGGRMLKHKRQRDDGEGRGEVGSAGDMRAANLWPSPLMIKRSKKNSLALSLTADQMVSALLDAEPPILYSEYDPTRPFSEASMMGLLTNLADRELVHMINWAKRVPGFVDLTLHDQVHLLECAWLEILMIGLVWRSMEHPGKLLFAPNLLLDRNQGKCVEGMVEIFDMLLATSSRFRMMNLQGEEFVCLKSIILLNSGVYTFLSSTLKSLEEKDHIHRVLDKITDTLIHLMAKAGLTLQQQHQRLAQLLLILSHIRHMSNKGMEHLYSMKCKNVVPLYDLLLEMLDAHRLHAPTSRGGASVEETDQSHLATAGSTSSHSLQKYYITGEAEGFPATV
Androgen receptor (Homo sapiens), sequence (P10275 whole entry, looked up): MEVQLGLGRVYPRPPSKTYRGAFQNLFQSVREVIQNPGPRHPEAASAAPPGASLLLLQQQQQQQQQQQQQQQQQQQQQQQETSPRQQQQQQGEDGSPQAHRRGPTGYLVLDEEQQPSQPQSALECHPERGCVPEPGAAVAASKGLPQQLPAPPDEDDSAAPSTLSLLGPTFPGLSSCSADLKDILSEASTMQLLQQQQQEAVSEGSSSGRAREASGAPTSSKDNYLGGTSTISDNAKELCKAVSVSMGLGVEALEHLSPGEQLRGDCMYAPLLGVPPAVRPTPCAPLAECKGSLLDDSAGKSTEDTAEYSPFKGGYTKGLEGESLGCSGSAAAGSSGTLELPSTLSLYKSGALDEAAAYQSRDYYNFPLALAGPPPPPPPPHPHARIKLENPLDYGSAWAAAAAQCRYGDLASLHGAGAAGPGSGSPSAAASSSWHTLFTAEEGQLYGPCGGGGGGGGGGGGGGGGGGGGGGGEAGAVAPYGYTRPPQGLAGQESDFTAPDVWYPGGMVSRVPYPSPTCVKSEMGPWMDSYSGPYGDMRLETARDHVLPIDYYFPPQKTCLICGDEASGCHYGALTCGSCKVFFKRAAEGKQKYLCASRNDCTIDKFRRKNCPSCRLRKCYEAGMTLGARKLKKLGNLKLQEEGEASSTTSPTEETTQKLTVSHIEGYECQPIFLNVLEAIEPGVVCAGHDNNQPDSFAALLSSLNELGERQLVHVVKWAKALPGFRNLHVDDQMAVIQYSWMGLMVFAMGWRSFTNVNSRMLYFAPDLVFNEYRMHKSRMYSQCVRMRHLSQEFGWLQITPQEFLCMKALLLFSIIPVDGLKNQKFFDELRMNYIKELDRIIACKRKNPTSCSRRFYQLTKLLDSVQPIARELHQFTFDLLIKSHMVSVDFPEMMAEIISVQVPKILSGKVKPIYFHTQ
Thyrotropin receptor (Homo sapiens), sequence (P16473 whole entry, looked up): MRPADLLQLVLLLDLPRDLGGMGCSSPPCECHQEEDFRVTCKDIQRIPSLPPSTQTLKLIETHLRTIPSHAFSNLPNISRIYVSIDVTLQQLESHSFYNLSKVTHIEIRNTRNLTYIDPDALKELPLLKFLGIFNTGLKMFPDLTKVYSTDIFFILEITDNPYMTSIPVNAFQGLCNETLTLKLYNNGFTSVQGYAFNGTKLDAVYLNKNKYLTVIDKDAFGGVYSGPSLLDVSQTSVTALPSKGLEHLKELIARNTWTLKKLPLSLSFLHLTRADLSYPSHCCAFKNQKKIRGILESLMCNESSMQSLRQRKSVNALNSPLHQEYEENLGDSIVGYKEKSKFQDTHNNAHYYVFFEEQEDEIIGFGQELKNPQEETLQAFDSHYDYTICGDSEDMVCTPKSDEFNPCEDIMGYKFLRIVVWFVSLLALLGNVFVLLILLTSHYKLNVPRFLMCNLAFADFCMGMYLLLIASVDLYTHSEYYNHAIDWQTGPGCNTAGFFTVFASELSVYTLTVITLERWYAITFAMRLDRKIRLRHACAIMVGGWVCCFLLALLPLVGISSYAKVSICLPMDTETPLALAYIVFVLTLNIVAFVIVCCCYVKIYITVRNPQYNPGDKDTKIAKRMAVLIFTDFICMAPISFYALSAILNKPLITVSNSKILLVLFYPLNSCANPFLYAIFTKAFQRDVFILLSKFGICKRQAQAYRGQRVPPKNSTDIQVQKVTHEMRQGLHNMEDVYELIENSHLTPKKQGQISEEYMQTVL
Estrogen receptor beta (Homo sapiens), sequence (Q92731 whole entry, looked up): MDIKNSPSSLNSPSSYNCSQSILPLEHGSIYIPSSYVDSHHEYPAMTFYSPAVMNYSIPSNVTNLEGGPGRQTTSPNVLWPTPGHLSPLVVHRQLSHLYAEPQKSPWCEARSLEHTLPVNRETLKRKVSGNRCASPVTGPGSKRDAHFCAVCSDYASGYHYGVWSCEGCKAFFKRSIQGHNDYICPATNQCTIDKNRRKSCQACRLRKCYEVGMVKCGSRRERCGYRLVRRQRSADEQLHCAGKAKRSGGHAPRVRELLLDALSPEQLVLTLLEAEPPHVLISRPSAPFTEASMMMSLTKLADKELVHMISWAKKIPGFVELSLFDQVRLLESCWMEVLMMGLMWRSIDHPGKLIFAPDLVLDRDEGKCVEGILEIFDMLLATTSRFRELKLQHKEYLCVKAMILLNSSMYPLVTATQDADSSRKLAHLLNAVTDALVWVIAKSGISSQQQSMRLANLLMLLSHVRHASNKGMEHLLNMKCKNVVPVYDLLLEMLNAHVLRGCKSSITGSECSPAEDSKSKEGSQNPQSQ

`C=CC(=O)OCC(CO)(COCC(COC(=O)C=C)(COC(=O)C=C)COC(=O)C=C)COC(=O)C=C`: the Potency is 3.03 µM (active) in assay [1]; 2.4 µM (active) in assay [2]; 17 µM (active) in assay [3]; 1.07 µM (active) in assay [5]; 3.03 µM (active) in [6]; 0.48 µM (active) in [7]. Also, the Potency in assay [8] is 4.8 µM (active); in [9], 5.38 µM (active); in assay [10], 9.57 µM (active); in assay [12] it was 7.6 µM (active); in assay [16] it was 10.7 µM (active). Moreover, the Potency entry in [4], in assay [11], in assay [13] and in assay [15] was “inactive” in each case. Also, in assay [14], the call was inactive.

Regarding `Cc1onc(-c2c(Cl)cccc2Cl)c1C(=O)N[C@@H]1C(=O)N2[C@@H]1SC(C)(C)[C@@H]2C(=O)O`, the Potency entry in [1], in assay [2], in assay [17], in assay [18], in assay [5] and in [6] was “inactive” throughout. Besides, the Potency result in [19], in assay [7], in assay [9], in assay [11], in assay [15] and in assay [16] was “inactive” throughout.

Consider `Nc1cc(C(F)(F)F)ccc1S`, for which the Potency result in assay [1], in assay [2], in [3], in assay [4], in assay [18] and in [19] was “inactive” in each case. The Potency entry in [20], in assay [9], in assay [11], in assay [13] and in assay [16] was “inactive” throughout. The results for the Potency in assay [7] and in assay [10] were 13.3 µM (active) and 21.1 µM (active), respectively.

`CCCCCCCCCOC(=O)c1ccc(O)cc1`: the Potency entry in assay [1], in [4], in [18], in [6], in assay [19] and in assay [11] was “inactive” in each case. In addition, the Potency in assay [2] was 42.7 µM (active); in assay [5] it was 60.3 µM (active); in assay [10], 53.7 µM (active); in assay [12], 53.7 µM (active). Also, in assay [14], the compound was called inactive.

Consider `Cc1c(C)c2c(c(C)c1O)CCC(C)(COc1ccc(CC3SC(=O)NC3=O)cc1)O2` (stereo not drawn), for which the Potency result in assay [1], in assay [4], in assay [18], in assay [6], in [19] and in assay [9] was “inactive” each time. Besides, the Potency entry in assay [11], in assay [12], in assay [13], in assay [15] and in assay [16] was “inactive” in each case. Moreover, the Potency was 54.5 µM (active) and inactive in assay [2]; 54.5 µM (active) in assay [7]; 11.9 µM (active) in [10]. Further, in assay [14], the call was inactive.

Take `CCCCN(CCCC)c1ccc(C(=O)c2ccccc2C(=O)O)c(O)c1`: the Potency result in assay [1], in [2], in assay [4], in [5], in assay [6] and in [7] was “inactive” each time. In addition, the Potency result in assay [9], in [11], in [15] and in assay [16] was “inactive” each time. In assay [10], the Potency is 15.5 µM (active).

As for `ON=C1CCCC1`, the Potency result in assay [1], in assay [4], in assay [18], in [5], in [6] and in [7] was “inactive” in each case. Further, the Potency result in assay [8], in [9], in [11], in assay [12], in assay [13] and in [15] was “inactive” throughout. Besides, the Potency is 63.3 µM (active) in assay [2] and 35.6 µM (active) in [10]. Further, the compound was called inactive in [14].

(Values after PubChem BioAssay (Tox21).)
